{"source": "PubChem BioAssay (NCATS)", "note": "Inconclusive results are not listed. Active and inactive are the calls of the source. Calls follow the shape of the dose curve; as a rule, active = well fitted inhibition curve with a large enough effect; inconclusive = small, poorly fitted or top-dose-only effect; inactive = flat fitted curve, though single readings scatter. % is scaled to controls: 0 for no effect and ±100 for the full control effect."}
{"experiment": "P-glycoprotein substrates identified in KB-8-5-11 adenocarcinoma cell line, qHTS therapeutic library screen (AID 1346987); also: nearly all actives have a fitted effect of over 65% in size", "details": "KB-8-5-11 (P-gp overexpressing) viability, CellTiter-Glo, 72 h; series mostly up to 44.5 µM; activity change, negative = cytotoxicity: at the top concentration", "summary_of_the_method": "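In this qHTS, P-gp-rich KB-8-5-11 cells received library compounds across a concentration range. Viability was quantified by luminescence after 72 h at 37 degree C.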"}
{"smiles": "O=C(Nc1ccccc1Cl)c1cnc2ccc(C3CCNCC3)cn12", "activity change, negative = cytotoxicity": "-14.1% (inactive)"}
{"smiles": "O=C(Nc1ccc(-c2ccc(Cl)c(Cl)c2)cc1)C1=C(O)c2ccccc2S(=O)(=O)N1", "activity change, negative = cytotoxicity": "0.0285% (inactive)"}
{"smiles": "CC(=O)NC(C(=O)O[C@H]1CCC(C)(C)[C@@H]2CC=C3C(=O)OCC3(O)[C@@]12C)C(C)C", "note": "(stereo not given in full)", "outcome": "inactive"}
{"smiles": "COc1ccc(CN2CCN(C(=O)CCNC(=O)c3ccc(C(C)(C)C)cc3)CC2)cc1", "activity change, negative = cytotoxicity": "-27% (inactive)"}
{"smiles": "Cc1cc2ncc(C(=O)NCC(C)(C)NCC(=O)N3CCC[C@H]3C#N)cn2n1", "activity change, negative = cytotoxicity": "8.79% (inactive)"}
{"smiles": "C[C@@H]1O[C@@H](O[C@H]2[C@@H](OC(=O)[C@]34CCC(C)(C)CC3C3=CCC5[C@@]6(C)C[C@H](O)[C@H](O[C@@H]7O[C@H](CO)[C@@H](O)[C@H](O)[C@H]7O[C@@H]7OC[C@@H](O)[C@H](O)[C@H]7O)[C@@](C)(C(=O)O)C6CC[C@@]5(C)[C@]3(C)CC4)OC[C@H](O)[C@@H]2O)[C@H](O)[C@H](O)[C@H]1O[C@@H]1OC[C@@H](O)[C@H](O)[C@H]1O", "note": "(stereo not given in full)", "outcome": "inactive [at 9.29 µM]"}
{"smiles": "CC(C)C[C@H](CO)Nc1nc(S[C@@H](C)c2ccccc2)nc2nc(N)sc12", "activity change, negative = cytotoxicity": "-0.635% (inactive)"}
{"smiles": "COC1CC/C=C(\\C)C(=O)Nc2cc(O)cc(c2)CC(C)CC(OC)C(O)C(C)/C=C(\\C)C1OC(N)=O", "note": "(stereo not given)", "outcome": "inactive [at 17.3 µM]"}
{"smiles": "Cc1cc(OCCCS(C)(=O)=O)cc(C)c1-c1cccc(COc2ccc3c(c2)OCC3CC(=O)O)c1", "note": "(stereo not given)", "activity change, negative = cytotoxicity": "-14.9% (inactive)"}
{"smiles": "CC(O)(C(=O)O)C1CCC2(C)C1CCC1(C)C2CCC2C3(C)CCC(O)C(C)(COC4OC(CO)C(O)C(O)C4O)C3CCC21C", "note": "(stereo not given)", "activity change, negative = cytotoxicity": "2.34% [at 17.3 µM] (inactive)"}
